Compound activity deposited in PubChem BioAssay by several laboratories.
PfHsp90 yeast 2: growth inhibition of PfHsp90-expressing yeast, primary screen, antimalarial PfHsp90 inhibitor project, S. cerevisiae, BacTiter-Glo luminescence, single point, set 2; 310,000 compounds, 0.32% hits; BacTiter-Glo ATP, 48 h; yeast lacking PDR1 and PDR3 efflux regulators; inhibition, % at 9.4 µM;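 active = every replicate shows inhibition above about 80%, whatever the replicate mean, limit read from the data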;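 note: 0% = DMSO neutral controls and 100% = 20 µM radicicol positive controls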
tim10-1 inh: growth inhibitors of tim10-1 mutant yeast, primary screen, luminescence, uHTS. S. cerevisiae tim10-1 ts strain growth, BacTiter-Glo, 24 h. inhibition, % at 20 µM. 330,000 compounds, 2.2% hits;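 active = inhibition of at least 40%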;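 note: mutant grown at 25 °C; 0% = DMSO wells with yeast and 100% = wells holding no yeast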
V-ATPase pHluor: regulators of yeast V-ATPase proton pumping, primary screen, pHLuorin cytosolic pH fluorescence; S. cerevisiae; response, % at 10 µM; 350,000 compounds, 0.37% hits; AID 504577, 2011; in the data active = response mostly above about 7.3%, no sharp cut-off; inactive = mostly below about 5.4%; note: actives read high
tim23-1 inh: growth inhibitors of tim23-1 mutant yeast, primary screen, luminescence, uHTS | AID 463212, 2010 | inhibition, % at 20 µM | 330,000 compounds, 1.3% hits | S. cerevisiae tim23-1 growth, BacTiter-Glo luminescence, 24 h;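 active = growth inhibition of the mutant yeast at or above 50%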;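 note: temperature-sensitive mutant grown at 25 °C; plate controls were DMSO-treated mutant yeast for no effect and medium wells lacking yeast for full effect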
SKKanGAS inh: S. pyogenes SKKanGAS growth inhibitors in kanamycin, primary screen, streptokinase expression inhibitor project, SKKanGAS strain, BacTiter-Glo luminescence; 6 h; inhibition, % at 7.5 µM; 300,000 compounds, 1.3% hits; AID 1662, 2009;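 active = mean replicate score, as percent of positive control median, at least 50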;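 note: strain carries kanamycin resistance gene driven by streptokinase promoter and grows in 40 µg/ml kanamycin; loss of luminescence reflects streptokinase promoter inhibition or plain growth inhibition; 0% = median of DMSO wells and 100% = positive control at its reference dose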
TIM10 inh: growth inhibitors of isogenic TIM10 control yeast, primary screen, counter-screen for tim10-1 yeast inhibitor project, luminescence, uHTS | S. cerevisiae TIM10 strain growth, BacTiter-Glo luminescence, 24 h | inhibition, % at 10 µM | AID 463195, 2010 | 330,000 compounds, 1.4% hits;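 active = inhibition of 40% or more at the single tested concentration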;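 note: wild-type TIM10 isogenic control strain grown at permissive 25 °C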
* = called active by the depositor. Hits are enriched below; roughly 4.6% of the tested compounds scored in any of these assays.

Screening O=C(O)c1cccc(N/N=C/c2ccc(F)c(F)c2)c1 returned PfHsp90 yeast 2 9, tim10-1 inh 19, V-ATPase pHluor -1, tim23-1 inh 3, SKKanGAS inh 6 and TIM10 inh 0.
`O=C(O)CCC1(CCC(=O)O)CCCC(CCC(=O)O)(CCC(=O)O)C1=O` gave PfHsp90 yeast 2 -14 and V-ATPase pHluor -4.
Screening COc1cc(/C=C2/SC(=S)N(Cc3ccccc3)C2=O)ccc1O returned PfHsp90 yeast 2 -1, tim10-1 inh -1, V-ATPase pHluor 5, tim23-1 inh 42, SKKanGAS inh 66* and TIM10 inh 16.
For CC(C)(C)c1csc(NNC(=O)c2ccc(Cl)cc2)n1 the results were PfHsp90 yeast 2 4, tim10-1 inh -13, V-ATPase pHluor 3, tim23-1 inh 41, SKKanGAS inh 90* and TIM10 inh 18.
Screening COc1ccc(-c2nc(-c3ccc(NC(=O)c4ccncc4)cc3)no2)cc1OC returned PfHsp90 yeast 2 3, tim10-1 inh 38, V-ATPase pHluor 4, tim23-1 inh 25, SKKanGAS inh 55* and TIM10 inh 16.
For O=[N+]([O-])c1cc(Cl)cc(/C=N/Nc2nc3ccccc3s2)c1O the results were PfHsp90 yeast 2 -20, tim10-1 inh 32, V-ATPase pHluor -4, tim23-1 inh 29, SKKanGAS inh 82* and TIM10 inh 21.
`O=C(Nc1cccc(Cl)c1)c1cc(S(=O)(=O)N2CCOCC2)cs1` gave PfHsp90 yeast 2 -7, tim10-1 inh 9, V-ATPase pHluor 3, tim23-1 inh 14, SKKanGAS inh -4 and TIM10 inh -12.
`COc1ccc(C(=O)N2CCc3[nH]nc(-c4ccccc4)c3C2)cc1` gave PfHsp90 yeast 2 3, tim10-1 inh 28, V-ATPase pHluor -1, tim23-1 inh 5, SKKanGAS inh 0 and TIM10 inh -45.
CCCn1c(NC(=O)c2cccc(C)c2C)nc2ccccc21 was read as PfHsp90 yeast 2 -32, tim10-1 inh 20, V-ATPase pHluor 3, tim23-1 inh 24, SKKanGAS inh 52* and TIM10 inh 30.
CC(=NNC(=S)N1CCN(c2ccccn2)CC1)c1ccccn1 was read as PfHsp90 yeast 2 0 and V-ATPase pHluor -3.
Screening Cc1ccc(Cn2c(CN(C)Cc3ccccc3)nc3c2c(=O)n(C)c(=O)n3C)cc1 returned tim10-1 inh 31, V-ATPase pHluor 0, tim23-1 inh 40, SKKanGAS inh 4 and TIM10 inh 21.
Screening CN1CCN(S(=O)(=O)c2ccc(NC(=O)Nc3cccc(Cl)c3)cc2)CC1 returned PfHsp90 yeast 2 -10, tim10-1 inh 9, V-ATPase pHluor 2, tim23-1 inh -2, SKKanGAS inh -10 and TIM10 inh -4.
Screening Cn1cc(C(=O)c2ccc(Cl)cc2Cl)cc1C(=O)N/N=C(\N)COc1cccc(C(F)(F)F)c1 returned PfHsp90 yeast 2 26, tim10-1 inh 26, V-ATPase pHluor 2, tim23-1 inh 19, SKKanGAS inh 59* and TIM10 inh 12.
For Cc1c(C(=O)NCCSCc2cccc(C(F)(F)F)c2)cnn1-c1ccc(Cl)cc1 the results were PfHsp90 yeast 2 84*, tim10-1 inh 4, V-ATPase pHluor 4, tim23-1 inh 44, SKKanGAS inh 14 and TIM10 inh 4.
CN(C)C(=O)c1cc(C(=O)c2ccc(C(F)(F)F)cc2)c[nH]1 was read as PfHsp90 yeast 2 4, tim10-1 inh 2, V-ATPase pHluor 0, tim23-1 inh 1, SKKanGAS inh 3 and TIM10 inh -12.
Screening COc1ccc(/C=C2/C(=O)N(c3nc4ccccc4s3)N=C2CSc2ccc(Cl)cc2)cc1 returned PfHsp90 yeast 2 5, tim10-1 inh 9, V-ATPase pHluor -3, tim23-1 inh 9, SKKanGAS inh 68* and TIM10 inh 10.
For CC(C)C[C@H](NC(=O)c1nc[nH]c1C(=O)NCC(=O)OC(C)(C)C)C(=O)OC(C)(C)C the results were PfHsp90 yeast 2 30, tim10-1 inh 9, V-ATPase pHluor -2, tim23-1 inh 25, SKKanGAS inh 9 and TIM10 inh 13.
For N/C(=N\OC(=O)/C=C/c1ccccc1Cl)c1cccnc1 the results were tim10-1 inh 14, V-ATPase pHluor 0, tim23-1 inh 12, SKKanGAS inh -6 and TIM10 inh 4.
COc1ccc(C(=O)CSc2nc(-c3ccccn3)nc(C)c2Cl)cc1 was read as PfHsp90 yeast 2 0, tim10-1 inh 31, V-ATPase pHluor 2, tim23-1 inh 47, SKKanGAS inh 88* and TIM10 inh 37.
Screening O=S(=O)(Nc1ncccn1)c1ccc(-n2cnnn2)cc1 returned PfHsp90 yeast 2 -1, tim10-1 inh -2, V-ATPase pHluor 9.5*, tim23-1 inh 0, SKKanGAS inh -1 and TIM10 inh 5.
`CCOc1ccc(-n2c(O)c(/C=N/NC(=O)C3COc4ccccc4O3)c3ccccc3c2=O)cc1` (stereo not drawn) gave PfHsp90 yeast 2 32, tim10-1 inh 7, V-ATPase pHluor -4, tim23-1 inh -10, SKKanGAS inh 73* and TIM10 inh 6.
For Cc1onc(-c2ccccc2Cl)c1-c1nc(-c2ccncc2)no1 the results were PfHsp90 yeast 2 11, tim10-1 inh 3, V-ATPase pHluor 21*, tim23-1 inh -9, SKKanGAS inh -5 and TIM10 inh 6.
For CNC[C@H]1OCc2ccccc2-c2ccccc2C(=O)N([C@@H](C)CO)C[C@H]1C the results were V-ATPase pHluor -1.
For COc1ccc(N2CCN(C(=O)COC(=O)CCS(=O)(=O)c3ccc(C)cc3)CC2)cc1 the results were PfHsp90 yeast 2 -10, tim10-1 inh 6, V-ATPase pHluor 15*, tim23-1 inh 1, SKKanGAS inh -4 and TIM10 inh 5.
For COc1ccc(CNC(=O)C2CC(c3ccc(OC)cc3)=NO2)cc1 (stereo not drawn) the results were tim10-1 inh -10, V-ATPase pHluor 4, tim23-1 inh 1, SKKanGAS inh -6 and TIM10 inh -13.
For CCCOc1ccc(NC(=O)C2CC(=O)N/C(=N/N=C(C)/C=C/c3ccc(N(C)C)cc3)S2)cc1 (stereo not drawn) the results were tim10-1 inh 29, V-ATPase pHluor -5, tim23-1 inh 23, SKKanGAS inh 44 and TIM10 inh 12.
